For 28 molecules, growth results are on record in PubChem BioAssay (NCI).

Among the test systems are EKVX NSCLC; SN12C renal; UO-31 renal; TK-10 renal; ACHN renal; CAKI-1 renal; A498 renal; CCRF-CEM leukemia; MOLT-4 leukemia.
Assay in all cases: NCI-60 one-dose screen, 48 h (100 = growth as untreated, 0 = no growth, -100 = all killed)
What all share (conditions): 10 µM unless noted

The structures appear in SMILES notation. This is part of a sample that, as a whole, favours compounds with a hit. Of some 83,000 tested, about 20% had one in any assay.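 How to read the values: 0–100, growth inhibition (40 = 60% inhibited); 0, no net growth; -100 to 0, cell death (-40 = 40% of starting cells died; -100 = all dead).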 Unmarked numbers belong to inactive results. The source made the active and inactive calls. The calls were made as follows: active = growth percent below 10; inactive = the rest.

For `Cc1ccc(S(=O)(=O)N2CCc3ccc(O)c4c3C2Cc2ccc3c(c2-4)OCO3)cc1` (stereo not drawn), the growth is 49.3% in the assay with EKVX NSCLC; 39.5% in the assay with SN12C renal; 30.4% with UO-31 renal; 32.6% in the assay on TK-10 renal; 44.9% in the assay on ACHN renal; 32% in the assay with CAKI-1 renal. Moreover, the growth in the assay with A498 renal is 35.6%; with CCRF-CEM leukemia, -11.9% (active); in the assay with MOLT-4 leukemia it was 10.9%.
Consider `COCCOC1=C(Cl)C(=O)c2ccccc2C1=O`, for which the growth with EKVX NSCLC is 38.9%; in the assay on SN12C renal, 33.4%; in the assay with UO-31 renal, -20.2% (active); with TK-10 renal, 97.9%; in the assay with ACHN renal it was 23.7%; with A498 renal it was 67.6%. Further, the growth in the assay on MOLT-4 leukemia is 21.7%.
`FCOC(C(F)(F)F)C(F)(F)F`: the growth with EKVX NSCLC was 107%; in the assay with SN12C renal it was 113%; in the assay with UO-31 renal, 87%; in the assay with ACHN renal, 104%; in the assay on CAKI-1 renal it was 98.5%; in the assay on A498 renal it was 95.3%. Further, the growth in the assay with CCRF-CEM leukemia is 101%; in the assay on MOLT-4 leukemia, 97.3%.
As for `CC(=O)c1cc(C)c(OC(=O)c2ccccc2)c(C)c1`, the growth is 96.5% in the assay with EKVX NSCLC; 102% in the assay on SN12C renal; 84.3% with UO-31 renal; 103% with ACHN renal; 79.3% in the assay with CAKI-1 renal; 105% in the assay on A498 renal. For the same molecule, the growth in the assay with CCRF-CEM leukemia was 85.4%; in the assay with MOLT-4 leukemia, 93.3%.
Turning to `CN1CCc2c(c3ccccc3c3ccccc23)C1`, the growth with SN12C renal is 42.7%; in the assay with UO-31 renal, 42.2%; with TK-10 renal, 60.9%; in the assay on ACHN renal, 25.7%; with CAKI-1 renal, 56.1%; with A498 renal, 62.9%. The figures for the growth in the assay with CCRF-CEM leukemia and with MOLT-4 leukemia were -38.4% (active) and 6.11% (active), respectively.
On to `COc1ccc(-n2c(SCc3cc(OC)c(OC)c(OC)c3)nc3ccc(C)cc3c2=O)c(OC)c1`, for which the growth in the assay with SN12C renal is 45.2%; with UO-31 renal, 18.2%; in the assay on ACHN renal, 44.9%; with CAKI-1 renal it was 13.4%; with A498 renal it was -16.4% (active); with CCRF-CEM leukemia it was 0% (active). For the same molecule, in the assay with MOLT-4 leukemia, the growth is 11.3%.
For the molecule `COc1cc(/C=C/C(=O)CC(=O)/C=C/c2cc(Br)c(OC)c(OC)c2)cc(Br)c1OC`, the growth was 96.6% with SN12C renal; 87.9% in the assay on UO-31 renal; 109% in the assay on TK-10 renal; 109% in the assay with ACHN renal; 105% in the assay with CAKI-1 renal; 98.4% with A498 renal. Moreover, the figures for the growth in the assay on CCRF-CEM leukemia and in the assay with MOLT-4 leukemia were 114% and 71.5%, respectively.
With `CN1CCN(C(=O)OCCOCCOC(=O)N2CCN(C)CC2)CC1`, the growth in the assay with EKVX NSCLC is 100%; with SN12C renal it was 99.9%; in the assay on UO-31 renal, 95.8%; in the assay on TK-10 renal it was 94.5%; with ACHN renal it was 97%; in the assay on CAKI-1 renal, 131%. The growth in the assay on A498 renal is 93%; with CCRF-CEM leukemia, 8.24% (active); with MOLT-4 leukemia, 52.7%.
For the molecule `c1ccc2c(c1)oc1cc3c(cc12)nnc1cccn13`, the growth in the assay on EKVX NSCLC is 80.9%; with SN12C renal, 103%; with UO-31 renal, 64.9%; with TK-10 renal, 122%; in the assay with ACHN renal it was 99.8%; in the assay with CAKI-1 renal, 91.1%. Moreover, the figures for the growth with A498 renal, in the assay with CCRF-CEM leukemia and with MOLT-4 leukemia were 111%, 109% and 108%, respectively.
As to `O=C1NC(=O)C2(CCCC2C(=O)O)N1` (stereo not drawn), the growth in the assay with EKVX NSCLC was 94.2%; in the assay on SN12C renal, 99.6%; with UO-31 renal it was 96.5%; in the assay with TK-10 renal, 106%; in the assay on ACHN renal, 99.5%; with CAKI-1 renal it was 102%. The growth in the assay on A498 renal was 115%; with CCRF-CEM leukemia it was 91.8%; with MOLT-4 leukemia, 101%.
In the case of `O=C1C(OCCOc2ccccc2)=C(OCCOc2ccccc2)C(=O)c2ccccc21`, the growth was 103% in the assay on EKVX NSCLC; 51.8% in the assay on SN12C renal; 46.9% in the assay on UO-31 renal; 116% in the assay on TK-10 renal; 73.5% in the assay on ACHN renal; 94.7% with A498 renal. For the same molecule, in the assay with MOLT-4 leukemia, the growth is 82.9%.
In the case of `CC(C)OC1=C(Cl)C(=O)c2ccccc2C1=O`, the growth with EKVX NSCLC was 103%; with SN12C renal, 90.5%; in the assay on UO-31 renal, 76.7%; in the assay on TK-10 renal, 110%; in the assay with CAKI-1 renal it was 106%; with A498 renal it was 112%. Further, in the assay on MOLT-4 leukemia, the growth is 39.8%.
As for `Oc1ccc2ccccc2c1C1NN=C(c2ccccc2)S1` (stereo not drawn), the growth is 27.4% with EKVX NSCLC; 17.2% with SN12C renal; -11.5% (active) with UO-31 renal; 49% in the assay with TK-10 renal; 10.9% in the assay on ACHN renal; -1.25% (active) with CAKI-1 renal. Further, the growth with A498 renal is 31.3%; with MOLT-4 leukemia, 13%.
Turning to `Cc1ccc2nc(NC(=O)CSC(=S)N3CCN(Cc4ccccc4)CC3)sc2c1`, the growth in the assay with EKVX NSCLC is 72.5%; in the assay on SN12C renal, -1% (active); with UO-31 renal it was -43.4% (active); in the assay on TK-10 renal, -36.4% (active); with ACHN renal, -2.52% (active); in the assay with CAKI-1 renal it was -20.8% (active). For the same molecule, the growth with A498 renal was -3.21% (active); with MOLT-4 leukemia it was 6.71% (active).
As to `COc1c(O)c2c3c(c1OC)-c1ccccc1CC3N(S(=O)(=O)c1ccc(C)cc1)CC2` (stereo not drawn), the growth in the assay with SN12C renal was 50%; in the assay with UO-31 renal, 48%; in the assay on TK-10 renal it was 83.4%; with ACHN renal, 50%; with CAKI-1 renal, 51.1%; with A498 renal, 88.3%. Also, the growth in the assay with CCRF-CEM leukemia was 1.29% (active); with MOLT-4 leukemia, 30.7%.
With `O=C1c2ccccc2-c2cn(Cc3ccccc3)c3cccc(c23)C1c1cccnc1` (stereo not drawn), the growth in the assay with SN12C renal is 59.5%; in the assay on UO-31 renal, 54.9%; with TK-10 renal it was 55.7%; in the assay on ACHN renal, 51.2%; in the assay with CAKI-1 renal, 51.4%; with A498 renal it was 43.3%. Also, the growth is 19.3% in the assay with CCRF-CEM leukemia and 34.8% in the assay with MOLT-4 leukemia.
Take `O=c1[nH]c(-c2ccccn2)nc2sc3c(c12)CCCCCC3`: the growth is 50.5% in the assay on SN12C renal; 31.8% in the assay on UO-31 renal; 37.5% with ACHN renal; 28.1% with CAKI-1 renal; 36.7% in the assay on A498 renal; 32.6% in the assay on CCRF-CEM leukemia. Besides, the growth in the assay with MOLT-4 leukemia is 18.8%.
`O=C1N/C(=C\c2ccccc2)c2ncccc21`: the growth in the assay with EKVX NSCLC was 93.1%; with SN12C renal it was 100%; with UO-31 renal, 69%; with TK-10 renal it was 121%; in the assay with ACHN renal, 103%; in the assay on CAKI-1 renal, 93.6%. For the same molecule, the figures for the growth with A498 renal, in the assay on CCRF-CEM leukemia and with MOLT-4 leukemia were 123%, 97.7% and 80.7%, respectively.
For `Cc1ccc(S(=O)(=O)N2CCc3ccc(O)c4c3C2Cc2cc(Cl)ccc2-4)cc1` (stereo not drawn), the growth in the assay with SN12C renal was 91.9%; in the assay on UO-31 renal it was 48.8%; in the assay on TK-10 renal it was 69.1%; in the assay with ACHN renal it was 57.1%; with CAKI-1 renal, 56.1%; in the assay on A498 renal, 47.5%. In addition, the values for the growth in the assay with CCRF-CEM leukemia and with MOLT-4 leukemia were 94% and 74.4%, respectively.
Consider `N#Cc1c(O)c2c(c(O)c1C#N)C(=O)c1ccccc1C2=O`, for which the growth with EKVX NSCLC is 87.3%; with SN12C renal it was 0.389% (active); in the assay with UO-31 renal it was 68.3%; in the assay with TK-10 renal, 87.5%; in the assay with ACHN renal, 56.2%; with A498 renal, 81.9%. The growth in the assay on CCRF-CEM leukemia is 24.4%; in the assay with MOLT-4 leukemia it was 8.65% (active).
As for `O=C1/C(=C/c2ccccc2F)CNC/C1=C\c1ccccc1F`, the growth with EKVX NSCLC was 22.4%; in the assay with SN12C renal, -51.1% (active); in the assay on UO-31 renal, -89.6% (active); with TK-10 renal it was -4.87% (active); with ACHN renal, -48.9% (active); in the assay on CAKI-1 renal, -52.5% (active). Also, the results for the growth in the assay with A498 renal, with CCRF-CEM leukemia and in the assay with MOLT-4 leukemia were -38.8% (active), -36.3% (active) and -32.5% (active), respectively.
For the molecule `Cc1ccc2nc(NC(=O)CSC(=S)N3CCN(C)CC3)sc2c1`, the growth with SN12C renal is 100%; in the assay with UO-31 renal it was 78.5%; in the assay on TK-10 renal, 122%; with ACHN renal, 100%; in the assay with A498 renal, 108%; in the assay on MOLT-4 leukemia it was 123%.
In the case of `Cc1ccc(S(=O)(=O)N2CCc3ccc(O)c4c3C2CCc2ccccc2-4)cc1` (stereo not drawn), the growth with EKVX NSCLC was 104%; with SN12C renal, 100%; in the assay on UO-31 renal, 67.6%; with TK-10 renal it was 111%; in the assay with ACHN renal it was 93.4%; with CAKI-1 renal, 88.3%. For the same molecule, the growth in the assay with A498 renal is 111%; in the assay on CCRF-CEM leukemia, 83%; with MOLT-4 leukemia it was 77.5%.
As to `CC(=O)OC[C@H](O)[C@@]1(O)CC[C@H]2[C@@H]3CCC4=CC(=O)CC[C@]4(C)[C@H]3[C@@H](O)C[C@@]21C`, the growth in the assay on EKVX NSCLC was 87.3%; with SN12C renal, 85.9%; with UO-31 renal it was 78%; in the assay with TK-10 renal, 112%; in the assay on ACHN renal, 111%; in the assay with CAKI-1 renal it was 85.5%. Besides, the growth was 112% with A498 renal, 89.4% in the assay with CCRF-CEM leukemia and 89% with MOLT-4 leukemia.
For `OC[C@@H](O)[C@@H](O)CO`, the growth is 107% in the assay with EKVX NSCLC; 99.6% in the assay on SN12C renal; 80.5% with UO-31 renal; 111% in the assay on TK-10 renal; 103% in the assay with ACHN renal; 93.9% with CAKI-1 renal. Moreover, the growth with A498 renal is 101%; in the assay with CCRF-CEM leukemia, 100%; with MOLT-4 leukemia, 94.8%.
For the molecule `COc1cccc(OC)c1OC(=O)c1ccccc1`, the growth with EKVX NSCLC is 95.8%; with SN12C renal, 91.2%; with UO-31 renal, 77.5%; in the assay with TK-10 renal, 114%; in the assay on ACHN renal, 107%; with CAKI-1 renal, 88.4%. For the same molecule, the growth is 85.6% in the assay on A498 renal, 92.7% with CCRF-CEM leukemia and 107% in the assay on MOLT-4 leukemia.
Take `Nc1cc2[nH]c(=O)c3ccccc3c2cc1Br`: the growth in the assay with EKVX NSCLC is 44.7%; in the assay on SN12C renal, 72.8%; in the assay with UO-31 renal, 41.2%; in the assay with TK-10 renal, 45.2%; with ACHN renal, 93.9%; in the assay with CAKI-1 renal, 54.3%. Further, the growth in the assay with A498 renal was 37.7%; in the assay with CCRF-CEM leukemia it was 81.2%; in the assay with MOLT-4 leukemia, 87.3%.
With `CCN1CCN(C(=S)SCC(=O)Nc2nc3ccc(OC)cc3s2)CC1`, the growth in the assay on EKVX NSCLC is 101%; in the assay with SN12C renal, 97.6%; in the assay on UO-31 renal, 79%; in the assay on TK-10 renal, 111%; with ACHN renal, 110%; with CAKI-1 renal it was 81.8%. Moreover, the growth in the assay with A498 renal was 105%; in the assay with MOLT-4 leukemia, 97.2%.
